Sampled rows, rich in hits. Any-hit rate of the full collection: about 4.3%.
SMARCA2 act: increases SMARCA2 function in MMTV reporter cells; hit rate 1% among 370,000; AID 652017; activation, % at 9.1 µM; MG213 cells, MMTV-luciferase reporter, dexamethasone, overnight; in the data active means activation above about 7.8%;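 further: 0% = vehicle wells and 100% = reference activator wells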
esBAF inh: blocks esBAF chromatin remodeling in mouse ES cells; Bmi1-luciferase knock-in reporter, 24 h; 100% = twice the neutral-well signal; reporter increase, % at 12.5 µM; hit rate 2% among 350,000; AID 602393; in the data active means activation above about 40%; inconclusive means no clear call, values can overlap the other calls;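 further: 0% = median of the plate's neutral control wells and 100% = double that signal; a rise in the Bmi1 reporter signal indicates esBAF inhibition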
Wnt act: activates Wnt/beta-catenin signaling in a reporter cell assay. activation, % at 9.35 µM. hit rate 1.2% among 300,000. AID 743398. activator, plate reader; in the data active means activation above about 30%, passing the limit was not always enough; inconclusive means no clear call, values can overlap the other calls;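 further: 0% = neutral control wells and 100% = positive control wells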
HSF1 inh: HSF1 inhibition; hit rate 0.77% among 300,000; activity change, negative = inhibition, % at 7.5 µM (by protocol); NIH3T3-HGL HSE-luciferase, MG132-induced, luminescence 8 h; active compounds read low;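 active means more than half of replicate wells show activity change below -50%, luminescence cut by over half; inconclusive means some wells, but at most half, below -50%; inactive means no replicate well below -50%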;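 further: luciferase reports HSF-1 transcriptional activity via heat shock element; 0% = median of DMSO wells and -100% = zero luminescence signal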
HSF1 activator: increases HSF-1 driven luciferase reporter signal; hit rate 1.7% among 300,000; activation, % at 9 µM; NIH3T3-HGL HSF-1 luciferase reporter, MG132, 8 h; 100% = twice DMSO control signal; AID 504408;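 active means mean replicate activation of at least 50% with a set share of replicates each reaching 50%; inconclusive means only one of those two conditions met; inactive means mean below 50% and too few replicates reaching it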;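 further: 0% = median of the neutral control wells and 100% = twice that signal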
MITF act: MITF TRPM1 promoter activation in melanoma cells; SK-MEL-5 TRPM1-promoter luciferase, 24 h; % of positive control, neutral wells = 0; AID 588334; activation, % at 12.5 µM; hit rate 0.75% among 300,000;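 active means mean activation of at least 80% with every replicate also reaching 80%; inconclusive means mean reaches 80% but some replicate falls short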;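 further: 0% = neutral control wells and 100% = parthenolide positive control wells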
* hit, by the source's call; u = inconclusive; x = not tested or not shown; ! = not confirmed by another sample.

SMILES	SMARCA2 act	esBAF inh	Wnt act	HSF1 inh	HSF1 activator	MITF act
Cc1cnc(NC(=O)CSc2nnc(-c3ccccc3)o2)s1	3	-24	x	46	61*	x
C[C@H](CO)N1C[C@H](C)[C@@H](CN(C)C(=O)Nc2ccc(F)cc2)Oc2c(NS(=O)(=O)c3cccs3)cccc2C1=O	x	3	x	x	x	x
c1ccc(Cn2ncc3c(NCc4ccco4)ncnc32)cc1	0	-4	0	2	-1	-8
COc1ccc(N2CCN(C(=O)c3ccc(-c4nc5ccccc5s4)o3)CC2)cc1	0	43*	4	x	x	20
NC(=O)c1c(NC(=O)c2ccncc2)sc2c1CCCC2	3	x	-1	-6	4	24
COc1cc(NC(=O)c2ccccc2-n2cnnn2)cc(OC)c1	-2	0	-3	-19	-32	1
CCOC(=O)c1c(NC(=O)c2cccs2)sc2c1CCCC2	-2	-14	x	-5	9	x
COc1ccc(CCN2CCCC(CN(C)C(=O)c3cc(C)oc3C)C2)cc1 (stereo not given)	7.8*	72*	u	16	24	75
COc1ccc(NC(=O)Nc2ccc3c(c2)C(=O)N([C@H](C)CO)C[C@@H](C)[C@@H](CN(C)S(=O)(=O)c2cccs2)OCCCC[C@H](C)O3)cc1	x	-3	x	x	x	x
O=C(CSc1cn(Cc2ccccc2)c2ccccc12)N1CCOCC1	1	79*	18	16	15	52
O=C(Nc1cccc(NC(=O)c2cccnc2)c1)c1cccnc1	x	3	x	-7	2	-12
O=C(c1ccccc1)c1cc2cc(Cl)ccc2[nH]1	4	34	18	23	22	62
CC(C)Oc1ccc2c(=O)c(-c3ccccc3)coc2c1	0	35	56*	-2	-4	78
Cc1ccc(/C=C/c2ccc3cccc(O)c3n2)s1	5	29	u	51	85*	44
Cc1ccc(-c2nc3ncccc3o2)cc1NC(=O)c1ccc([N+](=O)[O-])o1	x	4	x	91	139*	-81
CN1C(=O)c2cc(NC(=O)C3CCCCC3)ccc2OC[C@H]2O[C@H](CC(=O)NC3CCCC3)CC[C@H]21	x	12	x	x	x	x
N#Cc1cc2ccccc2nc1N	5	x	0	-3	-1	-10
C/C(=C\c1ccc(N)cc1)c1nc2ccccc2[nH]1	4	64*	2	21	32	u
O=C(Nc1ccc(F)cc1)/C(Cl)=C/c1ccccc1	7	48*	18	27	36	84*
COc1ccccc1OCC(=O)Nc1ccc(Cl)cc1	3	18	19	18	10	52
COC(=O)C1CCN(C(=O)c2ccc3nc(-c4cccc(OC)c4)oc3c2)CC1	3	x	32*	-12	-7	-1
CCCn1c(=O)[nH]c(=O)c2c1nc(-c1ccc(OC(F)F)c(OC)c1)n2CCOC	0	-8	x	13	11	0
O=C1C=C(Nc2ccc(O)cc2)C(=O)c2ccccc21	3	x	0	58	64*	-51
O=C(Nc1nnc(C23CC4CC(CC(C4)C2)C3)s1)c1ccco1	0	31	41*!	-1	-10	78
CCC(C)NC(=O)c1cc(-c2ccccc2O)on1 (stereo not given)	5	57*	12	6	4	x
SMILES	SMARCA2 act	esBAF inh	Wnt act	HSF1 inh	HSF1 activator	MITF act
O=C(OC1CCc2ccccc2C1=O)c1ccccc1O (stereo not given)	7	46*	3	x	x	x
COc1ccc(S(=O)(=O)Nc2cc3c4c(oc3c3ccccc23)CC(C)(C)CC4=O)cc1	2	-9	x	11	32	x
O=C(C[C@@H]1CC[C@@H]2[C@H](COC[C@H](O)CN2C(=O)Nc2ccc(F)cc2)O1)NCC1CC1	x	3	x	x	x	x
Clc1ccc(CSc2ncn[nH]2)cc1	2	4	x	6	11	-4
Cc1ccc(C(=O)O/N=C(\N)Cc2cccs2)c(Cl)c1	x	x	x	20	30	117*
CC1CCN(c2nc(N(C)c3ccccc3)nc(N)c2[N+](=O)[O-])CC1	-1	35	17	27	67*	34
COc1ccc(NC(=O)N(C)C[C@@H]2Oc3c(NC(=O)Nc4ccc(F)cc4)cccc3C(=O)N([C@@H](C)CO)C[C@H]2C)cc1	x	-4	x	x	x	x
C[C@@H]1CCCCO[C@H](CN(C)Cc2ccc(C(=O)O)cc2)[C@H](C)CN([C@H](C)CO)C(=O)c2cc(NC(=O)NC3CCCCC3)ccc2O1	x	-3	x	x	x	x
Cc1cc(C)cc(N=Cc2c(O)c3ccccc3oc2=O)c1	0	x	-1	-6	-18	-12

Compound activity as filed in PubChem.
